In PubChem BioAssay one finds log fold change Tl+ flux data, which are given here for 12 molecules.

Unmarked numbers belong to inactive results. The source made the active and inactive calls.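 Rule for the calls: active = thallium flux through the channel raised or lowered by more than 3 SD from vehicle-only wells, actives on both sides; inactive = the rest.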

What all share (assay): modulators of BK channel variants, profiling panel, selectivity assay, cell-based, U2OS BacMam, thallium flux, beta subunits (AID 1259406);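 note: initial slope of Thallos dye fluorescence rise after thallium is added; log ratio against the mean of 0.3% DMSO vehicle wells on the same plate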
For one assay, the system named is F380Y. Particulars: at 30 µM.
The subject of a further assay is F380Y/beta1. To be noted: at 30 µM.
The next assay has as its system F380Y/beta2Delta. To be noted: at 30 µM.
In the next assay the test system is F380Y/beta4. To be noted: at 30 µM.
Assay [1] concerns the target Calcium-activated potassium channel subunit alpha-1 (Homo sapiens) + Leucine-rich repeat-containing protein 26 (Homo sapiens) (UniProt Q12791+Q2I0M4). Particulars: F380Y/Slo1WT/gamma1, at 30 µM.
Another assay relates to R275C. Particulars: at 30 µM.
The test system of a further assay is R275C/beta1. To be noted: at 30 µM.
A further assay has as its system R275C/beta2Delta. To be noted: at 30 µM.
The next assay deals with R275C/beta4. Particulars: at 30 µM.
Another assay concerns R275C/Slo1WT/beta2. To be noted: at 30 µM.

Chain of Calcium-activated potassium channel subunit alpha-1 (Homo sapiens) + Leucine-rich repeat-containing protein 26 (Homo sapiens) (Q2I0M4 whole entry, looked up, one chain of several): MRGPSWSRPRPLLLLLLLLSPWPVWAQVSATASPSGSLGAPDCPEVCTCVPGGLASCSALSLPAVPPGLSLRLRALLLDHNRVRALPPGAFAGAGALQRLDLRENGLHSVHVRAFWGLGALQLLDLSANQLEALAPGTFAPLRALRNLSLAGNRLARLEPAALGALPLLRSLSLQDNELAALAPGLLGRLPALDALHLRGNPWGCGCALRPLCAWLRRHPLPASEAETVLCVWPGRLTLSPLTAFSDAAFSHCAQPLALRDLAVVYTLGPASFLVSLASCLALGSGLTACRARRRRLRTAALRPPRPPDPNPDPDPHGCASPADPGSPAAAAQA

In the case of `C[C@H](NC(CCc1ccccc1)C(=O)O)C(=O)N1CCC[C@H]1C(=O)O` (stereo not given in full), the log fold change Tl+ flux was 0.0291 with F380Y; 0.00867 in the assay with F380Y/beta1; 0.0235 in the assay with F380Y/beta2Delta; 0.0162 in the assay with F380Y/beta4; -0.0317 in assay [1]; -0.0419 in the assay on R275C. The log fold change Tl+ flux in the assay on R275C/beta1 is 0.0208; in the assay with R275C/beta2Delta, 0.0297; in the assay with R275C/beta4, 0.0258; in the assay on R275C/Slo1WT/beta2 it was 0.0874 (active).
As to `CN(CCOc1ccc(NS(C)(=O)=O)cc1)CCc1ccc(NS(C)(=O)=O)cc1`, the log fold change Tl+ flux with F380Y was 0.0506; in the assay on F380Y/beta1 it was 0.0264; in the assay on F380Y/beta2Delta, 0.0285; in the assay on F380Y/beta4, 0.0111; in assay [1] it was -0.0274; in the assay on R275C, -0.101. Also, the log fold change Tl+ flux with R275C/beta1 is 0.0214; in the assay with R275C/beta2Delta it was -0.0483; in the assay with R275C/beta4, -9.6e-05; in the assay on R275C/Slo1WT/beta2 it was -0.00913.
For the molecule `Cc1[nH]cnc1CN1CCc2c(c3ccccc3n2C)C1=O`, the log fold change Tl+ flux with F380Y is 0.0315; in the assay with F380Y/beta1, 0.0327; with F380Y/beta2Delta, -0.0209; in the assay on F380Y/beta4, -0.0392; in assay [1], 0.00572; in the assay with R275C, -0.066. Moreover, the log fold change Tl+ flux in the assay on R275C/beta1 was 0.0308; in the assay with R275C/beta2Delta, -0.0141; in the assay on R275C/beta4, 0.0279; in the assay with R275C/Slo1WT/beta2, 0.0535.
As to `NC1CCN(c2nc3c(cc2F)c(=O)c(C(=O)O)cn3-c2ccc(F)cc2F)C1` (stereo not given), the log fold change Tl+ flux is -0.0112 in the assay on F380Y; 0.0192 with F380Y/beta1; -0.101 in the assay with F380Y/beta2Delta; 0.00828 in the assay on F380Y/beta4; 0.0186 in [1]; -0.0155 with R275C. Moreover, the log fold change Tl+ flux is -0.00647 in the assay on R275C/beta1, -0.0395 in the assay with R275C/beta2Delta, -0.0109 in the assay on R275C/beta4 and 0.0163 with R275C/Slo1WT/beta2.
Regarding `Cc1cccc(C)c1NC(=O)C(C)N` (stereo not given), the log fold change Tl+ flux in the assay with F380Y is -0.00461; in the assay with F380Y/beta1 it was -0.0545; in the assay with F380Y/beta2Delta it was 0.0308; in the assay with F380Y/beta4, 0.00908; in assay [1] it was -0.00222; with R275C, 0.0212. Also, the log fold change Tl+ flux in the assay on R275C/beta1 was -0.0204; in the assay with R275C/beta2Delta, -0.0462; in the assay with R275C/beta4, -0.0241; with R275C/Slo1WT/beta2, 0.0922 (active).
As to `COc1cc(C(=O)NC2CCCNC2)cc(OC)c1OC` (stereo not given), the log fold change Tl+ flux in the assay with F380Y was -0.0595; in the assay on F380Y/beta1, -0.0621; in the assay on F380Y/beta2Delta it was -0.0479; with F380Y/beta4, -0.0783; in [1] it was 0.00703; in the assay with R275C, -0.0701. In addition, the log fold change Tl+ flux with R275C/beta1 is -0.0128; with R275C/beta2Delta it was 0.000824; in the assay with R275C/beta4, 0.00216; in the assay with R275C/Slo1WT/beta2, -0.0186.
For `CC(c1cc2ccccc2s1)N(O)C(N)=O` (stereo not given), the log fold change Tl+ flux in the assay on F380Y was -0.00504; in the assay on F380Y/beta1, 0.00537; in the assay on F380Y/beta2Delta, 0.0219; in the assay with F380Y/beta4, 0.0185; in [1], 0.0287; in the assay with R275C it was 0.00217. The log fold change Tl+ flux is 0.0284 in the assay with R275C/beta1, 0.0541 in the assay on R275C/beta2Delta, -0.0188 with R275C/beta4 and 0.0381 in the assay on R275C/Slo1WT/beta2.
Turning to `CC(Cc1ccccc1)(NC(=O)CN)c1ccccc1` (stereo not given), the log fold change Tl+ flux in the assay on F380Y is 0.0343; in the assay on F380Y/beta1 it was 0.0342; in the assay with F380Y/beta2Delta, 0.0679; with F380Y/beta4, 0.0357; in assay [1], -0.0139; in the assay on R275C, 0.0158. Besides, the log fold change Tl+ flux is 0.0479 in the assay on R275C/beta1, 0.036 with R275C/beta2Delta, 0.0184 in the assay on R275C/beta4 and -0.037 with R275C/Slo1WT/beta2.
Take `C#C[C@]1(O)CC[C@H]2[C@@H]3[C@H](C)CC4=C(CCC(=O)C4)[C@H]3CC[C@@]21C`: the log fold change Tl+ flux is 0.0382 in the assay on F380Y; 0.123 (active) in the assay with F380Y/beta1; 0.02 with F380Y/beta2Delta; 0.0383 with F380Y/beta4; 0.094 (active) in [1]; -0.0625 in the assay with R275C. For the same molecule, the log fold change Tl+ flux in the assay with R275C/beta1 is 0.155 (active); in the assay with R275C/beta2Delta, 0.0649; in the assay on R275C/beta4 it was 0.0734; with R275C/Slo1WT/beta2, 0.0272.
For the molecule `C#C[C@]1(O)CC[C@H]2[C@@H]3CCc4cc(OC)ccc4[C@H]3CC[C@@]21C`, the log fold change Tl+ flux is -0.0454 with F380Y; -0.0068 in the assay on F380Y/beta1; -0.0353 in the assay with F380Y/beta2Delta; 0.0115 in the assay on F380Y/beta4; -0.0403 in [1]; -0.0453 in the assay with R275C. Further, the log fold change Tl+ flux is 0.019 in the assay on R275C/beta1, -0.00738 with R275C/beta2Delta, 0.00852 in the assay with R275C/beta4 and -0.04 with R275C/Slo1WT/beta2.
Take `CC(=O)OCC(=O)NCCCOc1cccc(CN2CCCCC2)c1`: the log fold change Tl+ flux in the assay with F380Y is -0.0125; with F380Y/beta1 it was -0.015; in the assay on F380Y/beta2Delta, 0.000408; with F380Y/beta4, -0.0388; in assay [1], -0.00356; in the assay with R275C, -0.0635. Besides, the log fold change Tl+ flux in the assay on R275C/beta1 is 0.00812; in the assay with R275C/beta2Delta, 0.0201; with R275C/beta4 it was -0.00407; with R275C/Slo1WT/beta2, 0.00881.
As for `CCOC(=O)O[C@]1(C(=O)OCCl)CC[C@H]2[C@@H]3CCC4=CC(=O)C=C[C@]4(C)[C@H]3[C@@H](O)C[C@@]21C`, the log fold change Tl+ flux was -0.0169 with F380Y; -0.0185 in the assay on F380Y/beta1; -0.0465 with F380Y/beta2Delta; 0.0515 with F380Y/beta4; 0.0345 in [1]; -0.0297 in the assay with R275C. Besides, the log fold change Tl+ flux is 0.0209 in the assay on R275C/beta1, 0.00232 in the assay on R275C/beta2Delta, 0.00823 in the assay on R275C/beta4 and 0.00305 with R275C/Slo1WT/beta2.
